Measured values: paper PMC5540273 (PLoS ONE, 2017)

Tests used:
Settings in all cases: concentration: 1 μM, replicates: in singlicate; n = 1
[1] = system: PRKCQ
[2] = system: PRKD1
[3] = system: PRKD2
[4] = system: PRKD3
[5] = system: PRKG1
[6] = system: PRKG2
[7] = system: T1, PRKR
T1 construct: gene EIF2AK2

[8] = system: PRKX
[9] = system: PRP4
[10] = system: T2, PYK2
T2 construct: gene PTK2B

[11] = system: QSK
[12] = system: RAF1
[13] = system: RET
[14] = system: RIOK1
[15] = system: RIOK2
[16] = system: RIOK3
[17] = system: RIPK1
[18] = system: RIPK2
[19] = system: RIPK4
[20] = system: RIPK5
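Note: KINOMEscan kinase panel screen.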

SMILES	%Inh [1] [%]	%Inh [2] [%]	%Inh [3] [%]	%Inh [4] [%]	%Inh [5] [%]	%Inh [6] [%]	%Inh [7] [%]	%Inh [8] [%]	%Inh [9] [%]	%Inh [10] [%]	%Inh [11] [%]	%Inh [12] [%]	%Inh [13] [%]	%Inh [14] [%]	%Inh [15] [%]	%Inh [16] [%]	%Inh [17] [%]	%Inh [18] [%]	%Inh [19] [%]	%Inh [20] [%]
COc1ccccc1-c1ccc2c(NC(=O)C3CC3)n[nH]c2n1 [SB-711239]	9	0	11	30	27	22	7	25	53	0	16	38	11	20	9	0	10	33	0	0
O=C(O)COc1ncnc2cc(-c3ccc4[nH]ncc4c3)sc12	41	0	0	25	17	0	0	41	0	0	0	1	11	0	16	0	0	0	30	6
Cl.NC(=O)c1cccc(Nc2nccc(Nc3ccc(Oc4cccc(Cl)c4)c(Cl)c3)n2)c1 [GW659008]	0	0	6	0	0	3	0	15	18	15	9	0	3	37	21	23	27	95.8	72	0
COC(=O)c1c(-c2ccccc2)c2cc(OC)ccc2c(=O)n1Cc1ccccc1	15	0	16	0	0	2	4	4	7	6	23	85	17	0	0	0	0	0	4	24
Cn1ccc2ncnc(Oc3cccc(C(=O)Nc4ccccc4)c3)c21	0	0	9	0	3	0	0	0	5	0	0	5	14	38	0	23	0	15	18	0
CC(=O)Nc1nc2cnc(Nc3cc(NC(=O)c4cccc(CCC#N)c4)ccc3C)nc2s1	9	0	2	12	15	10	8	13	1	0	0	88	51	0	17	10	0	0	0	5
O=C(Nc1n[nH]c2nc(-c3nccs3)c(Br)cc12)C1CCCC1 [SB-742609]	4	0	0	0	2	0	5	0	13	9	0	25	0	2	0	0	0	4	21	1
